Molecules are shown by their SMILES. In all, about 110,000 compounds were measured (“z-score”: median about -0.1, highest 2% from about 2 on). The sample as a whole holds a higher share of the highest values than the screen did. Activity calls are given as the source filed them.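 How the source made its calls: active means z-score in the third read window above 3 or below -3; inactive means the rest.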

In PubChem BioAssay AID488969 (Vanderbilt High Throughput Screening Facility, 2010) one finds z-score data, which are given here for 71 molecules.

For this assay, the target named is Metabotropic glutamate receptor 8 (Rattus norvegicus) (UniProt P70579). In words: rat mGluR8 modulators via GIRK flux, primary screen, cell-based, thallium flux, HTS (AID 488969). The note with it: HEK293 rat mGluR8, GIRK (G protein-gated inwardly rectifying potassium channel) thallium flux, FluoZin2; at 10 µM; stronger effect = higher value; submaximal glutamate (EC20) added with thallium.
Sequence of Metabotropic glutamate receptor 8 (Rattus norvegicus) (P70579 whole entry, looked up): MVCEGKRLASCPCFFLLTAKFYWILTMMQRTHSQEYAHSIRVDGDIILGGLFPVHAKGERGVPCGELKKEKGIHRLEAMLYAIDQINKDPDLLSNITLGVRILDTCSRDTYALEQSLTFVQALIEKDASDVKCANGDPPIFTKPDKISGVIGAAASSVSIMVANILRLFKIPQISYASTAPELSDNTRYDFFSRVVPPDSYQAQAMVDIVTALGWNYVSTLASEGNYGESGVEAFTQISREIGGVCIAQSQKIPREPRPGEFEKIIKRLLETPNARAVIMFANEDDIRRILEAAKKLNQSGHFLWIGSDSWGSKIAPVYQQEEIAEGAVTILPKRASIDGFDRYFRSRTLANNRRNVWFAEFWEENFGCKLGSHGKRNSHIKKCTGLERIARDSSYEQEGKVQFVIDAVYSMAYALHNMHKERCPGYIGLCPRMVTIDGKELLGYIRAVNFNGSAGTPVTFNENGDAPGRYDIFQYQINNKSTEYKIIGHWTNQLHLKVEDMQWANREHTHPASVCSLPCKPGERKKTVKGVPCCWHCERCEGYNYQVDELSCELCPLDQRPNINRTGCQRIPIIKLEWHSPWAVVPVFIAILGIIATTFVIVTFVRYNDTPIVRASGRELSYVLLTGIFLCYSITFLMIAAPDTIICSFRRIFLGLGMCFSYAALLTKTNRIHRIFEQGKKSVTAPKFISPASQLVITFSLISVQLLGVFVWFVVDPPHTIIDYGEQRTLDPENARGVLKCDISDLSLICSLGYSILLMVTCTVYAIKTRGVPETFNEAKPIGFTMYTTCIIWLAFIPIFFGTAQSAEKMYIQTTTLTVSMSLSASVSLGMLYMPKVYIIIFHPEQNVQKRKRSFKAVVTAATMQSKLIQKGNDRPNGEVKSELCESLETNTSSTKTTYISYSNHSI
Molecule `O=S(=O)(Nc1ccc(N2CCOCC2)cc1)c1ccc(Cl)s1` gave a z-score of -0.104.
For `COc1ccc(-c2nc3c(c(=O)c4ccccc4n3C)c(=O)n2Cc2ccccc2)cc1` the value was -0.433.
For `Cc1ccc2c(CC(=O)NC3CCCc4ccccc43)coc2c1` (stereo unspecified) the value was 4.11 (active); for `CCOC(=O)c1oc2ccccc2c1NC(=O)COc1ccc(F)cc1`, -0.456; for `O=C(Nc1ccc(Cl)cc1)Nc1ccccc1C(=O)NCc1ccco1`, -0.534.
For `CCc1nnc(NC(=O)CSc2nnc(-c3cccnc3)n2CCc2ccccc2)s1` the value was 0.167; for `COc1ccc(CNCCC(c2ccccc2)c2ccc3c(c2)OCO3)cc1` (stereo unspecified), 2.28; for `Cc1cccc(C)c1Oc1nc(-c2ccccc2)ncc1S(=O)(=O)c1ccccc1`, -0.0101.
Molecule `Cc1ccc(Cn2cc(S(=O)(=O)c3ccc(Cl)cc3)c(=O)c3cc(F)ccc32)cc1` yielded a z-score of -0.041.
To `COc1ccc(NC(=O)Nc2cc(C)ccc2OC)cc1` belongs 2.83.
For `O=C(CSCc1cccc(Br)c1)N=Nc1c(O)[nH]c2ccccc12` the value was -0.113; for `O=C(O)/C(=C\c1ccc(Br)cc1)c1ccc(S(=O)(=O)N2CCCCC2)s1`, -0.862; for `O=C(O)c1ccc(N2C(=O)c3cccc(Oc4ccc(Cl)cc4)c3C2=O)cc1`, 0.79.
For `CCC(=O)Nc1cccc(NC(=S)NC(=O)c2ccccc2)c1` the value was -0.455; for `COc1cccc(NC(=O)Nc2cccs2)c1`, 1.67.
In turn, `C=C(C)Cn1c(=S)[nH]c2ccccc2c1=O` showed a z-score of -0.0946.
As for `COc1cc(NC2=Nc3cccc4cccc2c34)cc(OC)c1OC`, the z-score was -0.385.
As to `Fc1cccc2sc(Nc3nc4cc5c(cc4s3)OCO5)nc12`, the z-score was 5.54 (active).
For `CCOCCN1CCN(c2c(CC)c(C)nc3cc(-c4cc(OC)cc(OC)c4)nn23)CC1` the value was -0.938.
To `COc1cc(/C=N/O)cc(Br)c1OCC(=O)NCc1ccccc1` belongs 0.215; to `CCSc1nc2ccccc2c(=O)n1OCC(=O)OC`, -0.148.
For `COc1ccc(/C=C2\SC(c3ccc(C)cc3)=NC2=O)cc1OC` the value was -1.87.
With `Cc1cccc(C(=O)NC(=S)NNC(=O)c2cccs2)c1`, the z-score is 5.42 (active).
Turning to `C/C(=N\NC(=O)c1c(Cl)c(C)nn1C)c1cccc(NC(=O)COc2ccccc2)c1`, the z-score is -0.103.
In turn, `COc1cc(/C=N/NC(=O)CCn2nnc3ccccc32)ccc1O` gave a z-score of -0.659.
In turn, `O=S(=O)(/N=C(/Nc1ccc(F)c(F)c1F)c1ccccc1)c1ccccc1` yielded a z-score of -0.125.
On to `O=C(NNC(=O)c1cccnc1SCc1cccc([N+](=O)[O-])c1)c1ccccn1`, for which the z-score is 3.29 (active).
On to `CCCCc1c(O)nc2sccn2c1=O`, for which the z-score was -0.251.
As for `CCn1c(SCC(=O)NC(C)(C)C)nnc1-c1ccoc1C`, the z-score is 0.155.
For `CCCCNC(=S)Nc1ccccc1F` the value was 0.54.
For `CCc1ccc(/C=N/NC(=O)C(=O)NCCCN2CCOCC2)cc1`, the z-score is -0.174.
As for `O=C(CSc1nnc(-c2ccc(F)cc2)o1)Nc1ccccc1N1CCOCC1`, the z-score turned out to be -0.906.
To `CC(CCc1ccccc1)NC(=O)COC(=O)C1=COCCO1` (stereo unspecified) belongs 0.664.
As to `CC1CN(C2CC(C)(C)NC(C)(C)C2)CCC1=O` (stereo unspecified), the z-score was 3.98 (active).
To `NNC(=O)c1nnn(-c2nonc2N)c1-c1cccs1` belongs -0.0988; to `N=c1n(CCO)c2ccccc2n1CCOc1ccccc1`, -0.208; to `O=C(CCS(=O)(=O)c1cccc2nsnc12)NCc1ccccc1Cl`, 0.429.
To `COCCCNC(=O)c1cc2c(=O)n(C)c3ccccc3c2n1C` belongs -0.127; to `CCC(=O)N1CCN(c2nc3ccccc3s2)CC1`, -0.0557; to `S=C(NCc1ccco1)N/N=C/c1ccc(Cl)cc1`, 2.21.
For `Cc1cc(N2CCN(c3ccccc3)CC2)nc(NCc2ccccc2)n1` the value was 3; for `CCN(CCO)c1ncnc2c1sc1nc(C(C)C)c3c(c12)CC(C)(C)OC3`, -0.241.
With `O=C(Nc1cccnc1)c1cc(-c2ccccc2)on1`, the z-score is -0.466.
For `O=C(NC(NC(=S)Nc1ccccc1C(=O)O)C(Cl)(Cl)Cl)c1ccco1` (stereo unspecified) the value was -0.106; for `Cc1cc(Nc2ccccc2)n(C(=O)c2ccc(Cl)cc2)n1`, 0.82.
Molecule `Nc1nc(-c2cccnc2)nn1C(=O)COc1ccccc1` gave a z-score of -0.135.
For `O=C(O)CC(Cc1ccccc1)c1ccc2c(c1)OCO2` (stereo unspecified) the value was 0.249.
The molecule `CCN1CCN(C(c2ccccc2)c2nnnn2CCc2ccc(OC)c(OC)c2)CC1` (stereo unspecified) displayed a z-score of 0.256.
To `COc1cccc(C(=O)Nc2ccc(NC(C)=O)cn2)c1` belongs 0.157; to `CCC(=O)OCCn1c(Br)nc2c1c(=O)[nH]c(=O)n2C`, -0.265; to `COc1ccc(CNCCC(c2ccc(F)cc2)c2ccc(OC)cc2)cc1` (stereo unspecified), 3.72 (active).
`CCC1CCCCN1S(=O)(=O)c1ccc(S(=O)(=O)N(Cc2ccccn2)CC2CCCO2)cc1` (stereo unspecified) returned a z-score of -0.251.
`COc1ccc(-c2nnc(-c3cccs3)o2)cc1OC`: the z-score is -0.0864.
`O=C(NC1(C(F)(F)F)NC(=O)N(Cc2cccnc2)C1=O)c1ccccc1` (stereo unspecified) returned a z-score of 1.13.
On to `COc1cc(NC(=O)CN(C)S(=O)(=O)c2ccc3c(c2)CCC(=O)N3)cc(OC)c1`, for which the z-score was -0.176.
For `NS(=O)(=O)c1ccc(N2N=C(c3ccccc3)CC2c2cccc(F)c2)cc1` (stereo unspecified) the value was 0.17; for `Oc1oc(-c2cccc3ccccc23)nc1/C=N/c1nccs1`, 7.77 (active); for `O=C(NC(=S)Nc1nc2c(s1)CCCC2)c1ccc(C(=O)c2ccccc2)cc1`, 2.41.
With `Cc1ccc2cccc(NC(=S)NC(=O)c3ccccc3)c2n1`, the z-score was 1.02.
As to `CCCn1nc(CC(=O)OCC)c2ccccc2c1=O`, the z-score stood at 0.73.
`CCN=c1scc(C)n1/N=C/c1ccsc1`: the z-score was -0.0195.
As for `Nc1nc(CSC(=S)N2CCN(c3ccccc3)CC2)nc(Nc2ccccc2)n1`, the z-score was 0.00399.
For `O=C(NN=C1c2ccccc2-c2ccccc21)c1cccc(Br)c1` the value was 4.19 (active); for `C=CCN1C(=O)/C(=C2/Sc3ccccc3N2C)SC1=Nc1ccccc1C`, -0.792; for `O=C(COc1ccc(F)cc1Br)N1CCc2ccccc21`, -0.0164.
On to `Cc1sc(NC(=S)NC(=O)C(C)(C)C)c(C(N)=O)c1C`, for which the z-score was -0.0974.
As to `COc1cc(OC)cc(C(=O)N[C@H](C(=O)N2CCc3ccccc32)C(C)C)c1`, the z-score is -0.177.
To `CCOc1ccc(NC(=O)CSc2nccn2C)cc1` belongs -0.0963; to `CN1CCN(S(=O)(=O)c2cccc(S(=O)(=O)c3cccc(S(=O)(=O)N4CCN(C)CC4)c3)c2)CC1`, 14 (active); to `c1ccc(CCNc2ncnc3c2cnn3-c2ccccc2)cc1`, -1.25.
With `C/C(=N/Nc1ccc(F)cc1)c1ccc(Cl)s1`, the z-score is 0.13.
